In PubChem BioAssay:
Entries with a potency or affinity are not part of this list. Unmarked numbers belong to inactive results. Active and inactive are the calls of the source. No rule for the calls is given here.

Experiments:
[1] = A549 cell cytotoxicity, dose response, cytotoxicity control, plate reader, cherry-pick, antagonist series (AID 743412)
[2] = HepG2 cell cytotoxicity, dose response, cytotoxicity control, plate reader, cherry-pick, antagonist series (AID 743416)
[3] = biological target: Melanocortin receptor 4 (Homo sapiens) (UniProt P32245); test: MC4R antagonists, dose response, counter-screen for LGR2 antagonist project, cell-based, plate reader, cherry pick (AID 743444)

CSc1ccc(NC(=O)Nc2cc(C)ccn2)cc1
outcome [1]: inactive | outcome [2]: inactive

Cc1c(NC(=O)c2cccc(NC(=O)COc3ccccc3C#N)c2)c(=O)n(-c2ccccc2)n1C
outcome [1]: inactive | outcome [2]: inactive

O=C(O)c1ccc(Nc2nc3c(s2)CCCC3)cc1
outcome [1]: inactive | outcome [2]: inactive

CC(C)Nc1ncnc2c1cnn2-c1ccc(Cl)cc1
outcome [1]: inactive | outcome [2]: inactive

CN(c1ccccc1)S(=O)(=O)c1cccc(NC(=O)c2cc(=O)c3ccccc3o2)c1
outcome [1]: inactive | outcome [2]: inactive

Cc1csc(NC(=O)c2ccc(OCC3CCCO3)cc2)n1 (configuration not stated)
outcome [1]: inactive | outcome [2]: inactive

COc1ccc(-c2cc(C(=O)N3CCCC3)no2)cc1
outcome [1]: inactive | outcome [2]: inactive

CC(C)(C)n1ncc2c(=O)n(CC(=O)OCc3ccccc3)cnc21
outcome [1]: inactive | outcome [2]: inactive

Cc1cccc(-n2ncc3c(N(C)C4CCCCC4)ncnc32)c1
outcome [1]: inactive | outcome [2]: inactive

O=C(Nc1ccc(N2CCN(C(=O)c3ccc(Cl)cc3)CC2)cc1)c1cc2ccccc2o1
outcome [1]: inactive | outcome [2]: inactive

Cc1ccc(C(=O)n2nc(-n3cccc3)c3c(C)cc(C)nc32)cc1
outcome [1]: inactive | outcome [2]: inactive

FC(F)(F)c1cccc(CC2CN(Cc3ccccc3)Cc3ccccc3N2c2cc(Cl)cc(Cl)c2)c1 (configuration not stated)
outcome [1]: inactive | outcome [2]: inactive

COc1ccc(-n2sc3ccc(F)cc3c2=O)cc1
outcome [1]: inactive | outcome [2]: inactive

CCOC(=O)c1cn2nc(N3CCCCC3)ccc2n1
outcome [1]: inactive | outcome [2]: inactive

CC(C)Oc1ccc(CNC(=O)CC(c2ccccc2)c2cc(Cl)ccc2O)cc1 (configuration not stated)
outcome [1]: inactive | outcome [2]: inactive

COc1cc(NC(=O)c2cccc3c(-c4cnn(C)c4)coc23)cc(OC)c1OC
outcome [1]: inactive | outcome [2]: inactive

Cc1ccc(-c2cc(C(=O)N3CCOCC3)no2)cc1
outcome [1]: inactive | outcome [2]: inactive

Cc1cc(C(=O)COC(=O)c2ccccc2O)c(C)n1CC1CCCO1 (configuration not stated)
outcome [1]: inactive | outcome [2]: inactive

Cc1cc(C(=O)Nc2ccc(N3CCCCC3)cc2)no1
outcome [1]: inactive | outcome [2]: inactive

COC(=O)c1ccc2nc(-c3cccc(N)c3)cn2c1
outcome [1]: inactive | outcome [2]: inactive

C=CCNC(=O)c1c(Cl)nc(C)c([N+](=O)[O-])c1C
outcome [1]: inactive | outcome [2]: inactive

Cc1nc2c(OCCC3CCCCC3)cccn2c1N(C)C(=O)CCC1CCCC1
outcome [1]: inactive | outcome [2]: inactive

Cc1cc(C(=O)COC(=O)c2cccn2C)c(C)n1Cc1ccco1
outcome [1]: inactive | outcome [2]: inactive

Cc1cccn2c(CNCC3(c4ccccc4)CCCC3)c(C(=O)N3CCOCC3)nc12
outcome [1]: inactive | outcome [2]: inactive | outcome [3]: inactive

CC(=O)Nc1cccc(-c2ccnc3c2CC(C(=O)NCc2cccnc2)O3)c1 (configuration not stated)
outcome [1]: inactive | outcome [2]: inactive | outcome [3]: inactive

COc1cccc(C(=O)Nc2ccc3c(c2)OC[C@@H](C)N(CC2CC2)C[C@H](C)[C@H](OC)CN(C)C3=O)c1
outcome [1]: inactive | outcome [2]: inactive | outcome [3]: inactive

Cc1cc(Cl)ccc1OCCCC(=O)Nc1cc(S(=O)(=O)N2CCOCC2)ccc1N1CCOCC1
outcome [1]: inactive | outcome [2]: inactive | outcome [3]: inactive

CCc1ccc2ncc(S(=O)(=O)c3ccc(C)c(C)c3)c(N3CCCC3)c2c1
outcome [1]: inactive | outcome [2]: inactive | outcome [3]: inactive

CC1CN(C(=O)c2cccc(S(=O)(=O)Nc3cc(Cl)ccc3Cl)c2)CC(C)O1 (configuration not stated)
outcome [1]: inactive | outcome [2]: inactive | outcome [3]: inactive

O=S(=O)(Nc1ccc(O)c2ccccc12)c1ccc(OC(F)(F)F)cc1
outcome [1]: inactive | outcome [3]: inactive

C[C@@H]1CN([C@@H](C)CO)C(=O)c2cc(NS(C)(=O)=O)ccc2O[C@@H](C)CCCCO[C@@H]1CN(C)Cc1ccc(C(F)(F)F)cc1
outcome [1]: inactive | outcome [2]: inactive | outcome [3]: inactive

O=C(NCc1ccco1)c1cc(NS(=O)(=O)c2cccc([N+](=O)[O-])c2)ccc1O
outcome [1]: inactive | outcome [2]: inactive | outcome [3]: inactive

COc1ccc(NC(=O)Nc2ccc3c(c2)CC(=O)N([C@@H](C)CO)C[C@@H](C)[C@H](CN(C)Cc2ccncc2)O3)cc1
outcome [1]: inactive | outcome [3]: inactive

CC1(c2ccccc2Cl)NC(=O)N(CC(=O)N2CCc3ccccc32)C1=O (configuration not stated)
outcome [1]: inactive | outcome [2]: inactive | outcome [3]: inactive

O=C(C[C@H]1CC[C@H](NS(=O)(=O)c2cccc(F)c2)[C@@H](CO)O1)N1CCCCC1
outcome [1]: inactive | outcome [2]: inactive | outcome [3]: inactive

COc1ccc(NC(=O)N(C)C[C@@H]2OCCCC[C@H](C)Oc3ccc(NC(=O)NC4CCCCC4)cc3C(=O)N([C@H](C)CO)C[C@@H]2C)cc1
outcome [1]: inactive | outcome [2]: inactive | outcome [3]: inactive

COc1ccc(S(=O)(=O)Nc2ccc3c(c2)C(=O)N([C@H](C)CO)C[C@H](C)[C@H](CN(C)S(=O)(=O)c2ccc(F)cc2)OCCCC[C@@H](C)O3)cc1
outcome [1]: inactive | outcome [2]: inactive | outcome [3]: inactive

N#C[C@H]1[C@@H](c2ccc(C3=CCCCC3)cc2)[C@H](CO)N1C(=O)c1ccccn1
outcome [1]: inactive | outcome [3]: inactive

O=C(c1ccc(F)cc1)N1CC(=O)N2[C@@H](CO)[C@@H](c3ccc(C#CC4CCCC4)cc3)[C@@H]2C1
outcome [1]: inactive | outcome [2]: inactive | outcome [3]: inactive

C[C@H](CO)N1C[C@H](C)[C@@H](CN(C)CC2CCOCC2)Oc2ncc(Br)cc2C1=O
outcome [1]: inactive | outcome [2]: inactive | outcome [3]: inactive

CCOC(=O)C(C)N1c2cccc3cccc(c23)S1(=O)=O (configuration not stated)
outcome [1]: inactive | outcome [2]: inactive | outcome [3]: inactive

CC(C)N(C(=O)Nc1ccc2nsnc2c1)C(C)C
outcome [1]: inactive | outcome [2]: inactive | outcome [3]: inactive

Cc1noc(C)c1S(=O)(=O)Nc1ccc2c(c1)C(=O)N([C@H](C)CO)C[C@H](C)[C@H](CN(C)C(=O)Nc1ccc(F)cc1)OCCCC[C@@H](C)O2
outcome [1]: inactive | outcome [2]: inactive | outcome [3]: inactive

C[C@H](CO)N1C[C@H](C)[C@H](CN(C)C(=O)Nc2ccccc2)OCCCC[C@H](C)Oc2ccc(NC(=O)NC3CCCCC3)cc2C1=O
outcome [1]: inactive | outcome [2]: inactive | outcome [3]: inactive

C[C@H]1CCCCO[C@H](CN(C)C(=O)Nc2cccc3ccccc23)[C@@H](C)CN([C@@H](C)CO)C(=O)c2cc(NS(=O)(=O)c3cn(C)cn3)ccc2O1
outcome [1]: inactive | outcome [2]: inactive | outcome [3]: inactive

O=C(C[C@H]1C=C[C@@H](NC(=O)C2CCC2)[C@H](CO)O1)NCCCN1CCOCC1
outcome [1]: inactive | outcome [2]: inactive | outcome [3]: inactive
